Assay outcomes: PubChem, several laboratories
In the library only some 3.4% were active in any assay of this set; here they are far more common.
TMEM16A inh = TMEM16A chloride channel inhibitors, primary screen, cell-based, HTS; actives 1.2% (n = 310,000); HEK293 TMEM16A/YFP iodide influx fluorescence, ionomycin; Anoctamin-1 (Mus musculus), Q8BHY3; AID 588511, 2011; normalized B-score (activity score, 25-100; higher = stronger inhibition) at 10 µM;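 active = ratio plate-corrected score three or more library SD toward inhibition, starting fluorescence score within five deviations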;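 note: score derived from kinetic fluorescence span divided by baseline fluorescence per well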
Target sequence (Q8BHY3 whole entry, looked up): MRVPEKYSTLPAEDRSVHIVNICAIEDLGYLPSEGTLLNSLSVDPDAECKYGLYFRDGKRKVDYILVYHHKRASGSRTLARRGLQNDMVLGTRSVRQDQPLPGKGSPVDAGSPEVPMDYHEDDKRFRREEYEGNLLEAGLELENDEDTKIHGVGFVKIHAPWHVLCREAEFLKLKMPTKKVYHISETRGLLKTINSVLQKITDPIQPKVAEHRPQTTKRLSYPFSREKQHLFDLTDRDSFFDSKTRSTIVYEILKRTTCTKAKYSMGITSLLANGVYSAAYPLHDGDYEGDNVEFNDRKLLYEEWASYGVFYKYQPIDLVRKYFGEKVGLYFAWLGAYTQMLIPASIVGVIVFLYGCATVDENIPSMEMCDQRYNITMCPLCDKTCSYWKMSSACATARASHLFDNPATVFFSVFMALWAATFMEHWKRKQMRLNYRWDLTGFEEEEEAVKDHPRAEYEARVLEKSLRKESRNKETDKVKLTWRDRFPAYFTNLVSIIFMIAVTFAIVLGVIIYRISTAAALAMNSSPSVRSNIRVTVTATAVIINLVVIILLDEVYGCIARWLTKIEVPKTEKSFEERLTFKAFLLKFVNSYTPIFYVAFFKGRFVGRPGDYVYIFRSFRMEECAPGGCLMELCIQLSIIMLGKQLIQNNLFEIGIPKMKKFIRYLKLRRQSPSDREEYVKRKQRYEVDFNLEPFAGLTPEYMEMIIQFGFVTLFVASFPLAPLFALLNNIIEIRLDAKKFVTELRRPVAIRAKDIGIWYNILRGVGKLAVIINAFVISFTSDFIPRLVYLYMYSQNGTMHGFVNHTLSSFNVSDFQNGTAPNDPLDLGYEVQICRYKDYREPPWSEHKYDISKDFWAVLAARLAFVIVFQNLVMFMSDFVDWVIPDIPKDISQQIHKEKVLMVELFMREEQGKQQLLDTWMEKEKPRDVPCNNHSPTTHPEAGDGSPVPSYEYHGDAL
MEKK3 PB1 HTS = modulators of MEKK3-MEK5 PB1 binding, primary screen, biochemical, wildtype MEKK3, multiplex bead flow cytometry, Alexa488-MEK5; bead-based flow cytometry, Alexa488-MEK5 binding to MEKK3; actives lie on both sides; 0 = blocked by unlabeled MEK5, 100 = vehicle; AID 1529, 2009; Mitogen-activated protein kinase kinase kinase 3 (Homo sapiens), Q99759; binding response (% of control), % at 10 µM; actives 1.4% (n = 290,000);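 active = binding response more than 3 SD above or below the average of its plate-row segment, actives on both sides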;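 note: Alexa488 bead fluorescence after subtracting the streptavidin-only scavenger bead signal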
NTR1 ag = agonists of human NTR1, primary screen, imaging, U2OS cells, beta-arrestin-GFP, high content. actives 0.17% (n = 330,000). NTR1-U2OS beta-arrestin-GFP spot imaging, agonist mode. activation, % at 20 µM;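 active = activation at or above 40% of the spot to cytoplasm intensity ratio, with at least 20 cells analyzed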;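 note: 0% = DMSO without peptide and 100% = 100 nM NTR1 peptide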
ANO1 activ = TMEM16A chloride channel activators or potentiators, primary screen, cell-based, HTS; Anoctamin-1 (Mus musculus), Q8BHY3; HEK293 TMEM16A/YFP-H148Q/I152L, iodide quench fluorescence; hits give low values; B-score at 10 µM; actives 0.3% (n = 340,000);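 active = fluorescence-ratio B-score plate-corrected deviation score at least 3 library SD below zero, with starting fluorescence score within 5 deviations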;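 note: channel opened by trigger with iodide after compound preincubation; score built on the fluorescence ratio of max minus min over baseline; more negative score means more quench and so TMEM16A activation or potentiation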
MEKK2 WT-MEK5 = modulators of MEK5 binding to wildtype MEKK2, primary screen, biochemical, multiplex bead flow cytometry, Alexa488-MEK5; binding response (% of control), % at 10 µM; actives 1.1% (n = 290,000); AID 1531, 2009; Alexa488-MEK5 binding to MEKK2 WT; actives lie on both sides; in the data active = binding response below about 67% or above about 130%
MEKK2mut PB1 HTS = MEK5 binding signal on mutant MEKK2 PB1, primary screen, biochemical, multiplex bead flow cytometry, Alexa488-MEK5. percent response, % at 10 µM. AID 1530, 2009. actives 0.35% (n = 290,000). Alexa488-MEK5 binding to MEKK2 mutant; in the data active = percent response above about 24%, passing the limit was not always enough
MEKK2wt confirm = modulators of MEK5 binding to wildtype MEKK2, confirmation, biochemical, single concentration, multiplex bead flow cytometry; shares compounds with MEKK3 PB1 HTS; Alexa488-MEK5 binding to MEKK2 WT; actives lie on both sides; binding response (% of control), % at 10 µM; actives 2.4% (n = 5,900); AID 1892, 2009; in the data active = binding response below about 16% or above about 210%; inactive = in between
MEKK2mut confirm = mutant MEKK2 PB1-MEK5 binding signal retest – biochemical, single concentration, multiplex bead flow cytometry, confirmation | Alexa488-MEK5 binding to MEKK2 mutant | percent response, % at 10 µM | shares compounds with MEKK3 PB1 HTS | actives 2% (n = 5,900); in the data active = percent response mostly above about 71%, no sharp cut-off; inactive = mostly below about 38%;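 note: higher means compound restores mutant binding toward wildtype level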
MEKK3-MEK5 inh = MEKK3 wild-type PB1 binding to MEK5, inhibitors, confirmation, biochemical, bead multiplex flow cytometry, single concentration, wildtype. shares compounds with MEKK3 PB1 HTS. Alexa488-MEK5 binding to MEKK3; hits give low values. binding response (% of control), % at 10 µM. actives 1.8% (n = 5,900). AID 1894, 2009;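 active = binding response below 72% of control, or above a set upper limit, though filed actives all read lower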;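 note: 100% = DMSO only wells and 0% = binding blocked by excess unlabeled MEK5; lower values mean stronger disruption of MEK5 binding to MEKK3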
* hit, by the source's call; i = inactive; x = no result shown; [ ] = dose if it differs, or a comment.

SMILES | TMEM16A inh | MEKK3 PB1 HTS | NTR1 ag | ANO1 activ | MEKK2 WT-MEK5 | MEKK2mut PB1 HTS | MEKK2wt confirm | MEKK2mut confirm | MEKK3-MEK5 inh
COc1ccc(OC)c(NC(=O)c2cc(-c3cc(Cl)ccc3O)n[nH]2)c1 | i | 145* | 6 | i | 130 | 8 | 93 | -3 | 98
CCc1cccc(CC)c1NC(=O)COC(=O)c1ccc(F)c(S(=O)(=O)N(CC)CC)c1 | i | 135* | 1 | i | 109 | 1 | 102 | 9 | 97
Cn1nc(C(F)(F)F)c2cc(C(=O)Nc3ccc(C(F)(F)F)cc3)sc21 | i | 95 | 13 | i | 96 | -1 | x | x | x
CCOC(=O)N1CCN(Cc2nc(N)nc(Nc3ccc(C)cc3C)n2)CC1 | i | 97 | 0 | i | 89 | -9 | x | x | x
CCOC(=O)c1sc(NC(=O)COC(=O)C(CCSC)NC(C)=O)nc1C (stereo unspecified) | i | 61*[inhibitor] | 0 | i | 78 | -2 | 98 | -9 | 93
CC(C)(C)n1ncc2c(=O)n(Cc3ccc(Cl)cc3Cl)cnc21 | i | 2.0*[inhibitor] | 15 | i | 2.0*[inhibitor] | -69 | 105 | -1 | 105
CC(C)(C)C(=O)Cn1nnc(-c2ccc(C(F)(F)F)cc2)n1 | i | 101 | 0 | i | 95 | 1 | x | x | x
CCC1CCCCN1C(=O)c1cc(S(=O)(=O)N2CCOCC2)ccc1C (stereo unspecified) | x | x | 3 | i | x | x | x | x | x
NS(=O)(=O)c1cccc(NC(=O)COC(=O)CCCc2c[nH]c3ccccc23)c1 | i | 105 | -1 | i | 103 | 1 | x | x | x
CCCNS(=O)(=O)c1ccc(OCC(=O)N2CCOCC2)cc1 | i | 69*[inhibitor] | 0 | i | 88 | -5 | 99 | -2 | 101
C#CCOCCOCCOCCNc1nc(N2CCN(C(=O)[C@H](Cc3ccc(O)cc3)n3cc([C@@H](N)C(C)CC)nn3)CC2)nc(N2CCN(C(=O)[C@H](CCCCN)n3cc([C@@H](N)CC(C)C)nn3)CC2)n1 (stereo partly specified) | i | 101 | 0 | x | 137 | 19 | x | x | x
Cc1ccc(NC(=O)CSc2nc3ccccc3c(=O)[nH]2)cc1[N+](=O)[O-] | x | x | 4 | i | x | x | x | x | x
Cn1c(=O)c2c3c(sc2n2cnnc12)CCC3 | 25* | 99 | 2 | i | 100 | 8 | x | x | x
CCNc1ccc(C(=O)OCC(=O)NCc2ccccc2Cl)cc1[N+](=O)[O-] | i | 140* | 5 | i | 111 | 1 | 100 | -2 | 102
CC1CCN(S(=O)(=O)c2nnc(NC(=O)c3cccc(Cl)c3)s2)CC1 | i | 101 | 7 | i | 99 | -5 | x | x | x
Cc1ccc(NC(=O)CSc2nnc(-c3cccs3)o2)cc1S(=O)(=O)N1CCCCC1 | i | 135* | 1 | i | 105 | 0 | 99 | 4 | 105
O=C(NCc1ccccc1)C1CCC(CNc2c(N3CCCCC3)c(=O)c2=O)CC1 (stereo unspecified) | i | 70*[inhibitor] | -2 | i | 77 | -7 | 102 | 2 | 103
Cn1c(Cc2ccc3c(c2)OCO3)nnc1SCC(=O)NC(C)(C)C | i | 65*[inhibitor] | 2 | i | 64 | -12 | 104 | -2 | 103
COc1ccc(NC(=O)c2ccc(NC(=O)CN(C)CC(=O)Nc3c(C)cccc3C)cc2)cc1 | i | 93 | 2 | i | 84 | -7 | x | x | x
CCOc1ccc(-n2c(SCc3cc(=O)oc4cc(C)c(C(C)C)cc34)nnc2-c2cccnc2)cc1 | i | 128* | 4 | i | 102 | 0 | 107 | 5 | 107
C=CCOc1ccc(CN(C)CC(O)COc2ccc(CCC(C)=O)cc2)cc1 (stereo unspecified) | i | 99 | 0 | i | 99 | -3 | x | x | x
COc1cc(OC)c2c(c1)C(=O)OC2 | i | 131* | 0 | i | 106 | 0 | 99 | 2 | 99
O=C(NCc1ccccc1)c1cccc(COc2cccc(Cl)c2)c1 | i | 100 | -2 | i | 108 | 3 | x | x | x
C/C(=N/NS(=O)(=O)c1ccc(F)cc1)c1ccc(NC(=O)c2ccc(C)o2)cc1 | i | 96 | 0 | i | 90 | -4 | x | x | x
CCC(C)NC(=O)C(=O)NCc1ccncc1 (stereo unspecified) | i | 81*[inhibitor] | -1 | i | 86 | -6 | 82 | -15 | 93
SMILES | TMEM16A inh | MEKK3 PB1 HTS | NTR1 ag | ANO1 activ | MEKK2 WT-MEK5 | MEKK2mut PB1 HTS | MEKK2wt confirm | MEKK2mut confirm | MEKK3-MEK5 inh
CC1(CCc2ccc3c(c2)OCO3)NCCc2c1[nH]c1ccccc21 (stereo unspecified) | i | 107 | 6 | i | 139 | 25* | 131 | 14 | 105
COc1cc(C=O)ccc1OCC(=O)N1CCCC1 | i | 94 | 6 | i | 95 | -3 | x | x | x
CC(C)(C)n1nc(-c2ccc(Cl)cc2)c2c(N)ncnc21 | i | 101 | 3 | i | 102 | 12 | x | x | x
COc1cc2cc(CN(Cc3cccs3)C(=S)Nc3ccccc3)c(=O)[nH]c2cc1OC | i | 104 | 4 | i | 103 | 1 | x | x | x
COc1cc(CCCN2C(=S)NC[C@@H]2c2ccccc2)cc(OC)c1OC | i | 80*[inhibitor] | 2 | i | 97 | 0 | 107 | 9 | 108
COc1ccc(C(CCN2CCCC2)c2c(OC)cc(OC)c3c(-c4ccccc4)cc(=O)oc23)cc1 (stereo unspecified) | i | 108 | 7 | i | 152* | 20 | 164 | 45 | 114
O=C(COC(=O)/C=C/c1cccs1)NC1CC1 | i | 105 | -1 | i | 92 | -6 | x | x | x
O=C(NCCCN1CCOCC1)c1cc(Cl)ccc1[N+](=O)[O-] | i | 206* | 0 | i | 114 | 2 | 99 | 2 | 100
Cc1ccc2cc(C#N)c(N3CCCN(C(=O)C4CCCO4)CC3)nc2c1 (stereo unspecified) | i | 92 | 0 | i | 91 | -11 | x | x | x
O=C(C[n+]1ccc(CCSc2ccc(F)cc2)cc1)c1ccccc1 | i | 93 | -3 | i | 61* | 249* | 149 | 27 | 101
